Structures can show the parent of a compound that is named as a salt. ± gives the standard deviation of the averaged measurements.
Legend:
Test in all cases: growth (OD600 after 10 h); higher = more growth (less inhibition)
[1] = tested on: E. coli TESEC Alr+ wild-type control; conditions: compound 0.1 mM; raw OD600 reference: median of DMSO wells 0.241, cell-free background 0.041
Protocol: (§1)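 TESEC Mtb Alr E. coli, or the Alr+ wild-type control, in 384-well plates with Prestwick library compounds at 0.1 mM and 1% DMSO, across arabinose induction levels of 1E3 to 1E7 nM. Growth is read as OD600 after 10 h at 37 °C in triplicate biological replicates.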

[2] = tested on: E. coli TESEC Mtb Alr; conditions: compound 0.1 mM
Protocol: as §1

[3] = tested on: E. coli TESEC Mtb Asd; conditions: compound 0.1 mM
Protocol: (§2)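 TESEC E. coli strains in which the native enzyme is deleted and replaced by arabinose-inducible Mtb Asd, DapB, CysH or TrpD, each grown in its selective medium. Strains were screened against the Prestwick library at 0.1 mM and 1% DMSO in 384-well format at low and high arabinose induction. Growth is read as OD600 after 10 h in triplicate.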

[4] = tested on: E. coli TESEC Mtb Alr; conditions: compound 0.1 mM; remark: listed apart in the source
Protocol: (§3)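 TESEC Mtb Alr E. coli (ΔaraC ΔtolC ΔentC Δalr ΔdadX, arabinose-inducible Mtb Alr) or the Alr+ wild-type control strain, grown in defined M9-fructose medium without D-alanine in 96-well plates with Prestwick library compounds at 0.1 mM and 1% DMSO. Low Alr induction is 0.1 µM arabinose and high induction is 10 mM arabinose.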

[5] = tested on: E. coli TESEC Alr+ wild-type control; conditions: compound 0.1 mM; raw OD600 reference: median of DMSO wells 0.49, cell-free background 0.052
Protocol: as §3

[6] = tested on: E. coli TESEC Mtb DapB; conditions: compound 0.1 mM
Protocol: as §2

[7] = arabinose 1000 nM, raw OD600 reference: median of DMSO wells 0.294, cell-free background 0.041
[8] = arabinose 10000 nM, raw OD600 reference: median of DMSO wells 0.264, cell-free background 0.041
[9] = arabinose 100000 nM, raw OD600 reference: median of DMSO wells 0.201, cell-free background 0.041
[10] = arabinose 1000000 nM, raw OD600 reference: median of DMSO wells 0.193, cell-free background 0.041
[11] = arabinose 10000000 nM, raw OD600 reference: median of DMSO wells 0.146, cell-free background 0.041
[12] = arabinose induction (level): High, raw OD600 reference: median of DMSO wells 0.331, cell-free background 0.041
[13] = arabinose induction (level): Low, raw OD600 reference: median of DMSO wells 0.417, cell-free background 0.041
[14] = arabinose 100 nM, raw OD600 reference: median of DMSO wells 0.413, cell-free background 0.052
[15] = arabinose 10000000 nM, raw OD600 reference: median of DMSO wells […], cell-free background 0.052
[16] = arabinose induction (level): High, raw OD600 reference: median of DMSO wells […], cell-free background 0.041
[17] = arabinose induction (level): Low, raw OD600 reference: median of DMSO wells 0.227, cell-free background 0.041

| Structure (SMILES) | growth [1] | growth [2, 7] | growth [2, 8] | growth [2, 9] | growth [2, 10] | growth [2, 11] | growth [3, 12] | growth [3, 13] | growth [4, 14] | growth [4, 15] | growth [5] | growth [6, 16] | growth [6, 17] |
| --- | --- | --- | --- | --- | --- | --- | --- | --- | --- | --- | --- | --- | --- |
| C=CCC1(CC(C)C)C(=O)NC(=O)NC1=O [Butalbital] | 0.2428 ± 0.002 | 0.282 ± 0.011 | 0.276 ± 0.0052 | 0.198 ± 0.012 | 0.211 ± 0.0091 | 0.149 ± 0.0019 | 0.407 ± 0.1 | 0.3 ± 0.074 | 0.395 ± 0.0067 | 0.37 ± 0.0073 | – | – | – |
| O=c1[nH]c2ccccc2n1C1CCN(CCCC(c2ccc(F)cc2)c2ccc(F)cc2)CC1 [Pimozide] | 0.164 ± 0.013 | 0.243 ± 0.0073 | 0.2629 ± 0.0026 | 0.226 ± 0.045 | 0.106 ± 0.0046 | 0.142 ± 0.004 | 0.209 ± 0.024 | 0.396 ± 0.015 | 0.417 ± 0.0074 | 0.307 ± 0.034 | – | – | – |
| C(#CCN1CCCC1)CN1CCCC1 [Tremorine dihydrochloride] | 0.275 ± 0.0094 | 0.317 ± 0.011 | 0.27 ± 0.005 | 0.239 ± 0.013 | 0.194 ± 0.0086 | 0.162 ± 0.008 | 0.425 ± 0.059 | 0.464 ± 0.029 | 0.415 ± 0.018 | 0.375 ± 0.023 | 0.696 ± 0.067 | – | – |
| CCN[C@@H](C)Cc1cccc(C(F)(F)F)c1 [Dexfenfluramine hydrochloride] | 0.23 ± 0.013 | 0.315 ± 0.0066 | 0.261 ± 0.0059 | 0.232 ± 0.027 | 0.174 ± 0.0053 | 0.158 ± 0.0058 | 0.235 ± 0.033 | 0.335 ± 0.083 | 0.412 ± 0.0093 | 0.351 ± 0.026 | – | – | – |
| Cc1cccc(C)c1NC1=NCCCS1 [Xylazine] | 0.236 ± 0.0094 | 0.284 ± 0.0052 | 0.247 ± 0.0072 | 0.208 ± 0.029 | 0.169 ± 0.0055 | 0.137 ± 0.006 | 0.298 ± 0.051 | 0.34 ± 0.11 | 0.424 ± 0.0078 | 0.352 ± 0.023 | 0.487 ± 0.05 | – | – |
| COc1ccc(C(CN(C)C)C2(O)CCCCC2)cc1 (stereo not given) [Venlafaxine] | 0.219 ± 0.015 | 0.301 ± 0.016 | 0.251 ± 0.01 | 0.185 ± 0.013 | 0.178 ± 0.0042 | 0.137 ± 0.0036 | 0.436 ± 0.066 | 0.459 ± 0.032 | 0.415 ± 0.0048 | 0.338 ± 0.025 | – | 0.207 ± 0.0032 | 0.22 ± 0.016 |
| CCn1cc(C(=O)O)c(=O)c2cc3c(cc21)OCO3 [Oxolinic acid] | 0.0726 ± 0.0019 | 0.05577 ± 0.00049 | 0.0509 ± 0.00026 | 0.0646 ± 0.0014 | 0.0934 ± 0.0036 | 0.123 ± 0.0027 | 0.156 ± 0.011 | 0.149 ± 0.011 | 0.0698 ± 0.0013 | 0.0582 ± 0.0011 | – | 0.194 ± 0.0098 | 0.208 ± 0.054 |
| O=c1[nH]c2ccccc2n1CCCN1CCC(n2c(=O)[nH]c3cc(Cl)ccc32)CC1 [Domperidone] | 0.129 ± 0.0039 | 0.183 ± 0.0075 | 0.214 ± 0.015 | 0.149 ± 0.0082 | 0.09803 ± 0.00075 | 0.124 ± 0.0039 | 0.1177 ± 0.0011 | 0.176 ± 0.018 | 0.41 ± 0.0087 | 0.246 ± 0.0035 | – | – | – |
| CN[C@@H]1[C@@H](O)[C@@H](O[C@@H]2[C@@H](O)[C@H](O[C@H]3O[C@H](CN)CC[C@H]3N)[C@@H](N)C[C@H]2N)OC[C@]1(C)O.CN[C@@H]1[C@@H](O)[C@@H](O[C@@H]2[C@@H](O)[C@H](O[C@H]3O[C@H]([C@@H](C)N)CC[C@H]3N)[C@@H](N)C[C@H]2N)OC[C@]1(C)O.CN[C@@H]1[C@@H](O)[C@@H](O[C@@H]2[C@@H](O)[C@H](O[C@H]3O[C@H]([C@@H](C)NC)CC[C@H]3N)[C@@H](N)C[C@H]2N)OC[C@]1(C)O [Gentamicine sulfate] | 0.0458 ± 0.00049 | 0.04643 ± 0.00025 | 0.0414 ± 0.00061 | 0.0505 ± 0.0026 | 0.0448 ± 0.00064 | 0.075 ± 0.001 | 0.134 ± 0.021 | 0.0693 ± 0.0051 | 0.191 ± 0.13 | 0.0981 ± 0.037 | – | – | – |
| NC(=O)CN1CCCC1=O [Piracetam] | 0.245 ± 0.0091 | 0.299 ± 0.0073 | 0.27 ± 0.0054 | 0.224 ± 0.034 | 0.184 ± 0.0072 | 0.15 ± 0.0043 | 0.302 ± 0.06 | 0.325 ± 0.092 | 0.415 ± 0.011 | 0.346 ± 0.018 | – | 0.202 ± 0.0067 | 0.208 ± 0.028 |
| C#C[C@]1(O)CC[C@H]2[C@@H]3CCC4=CC(=O)CCC4=C3C=C[C@@]21CC [Gestrinone] | 0.13 ± 0.0014 | 0.195 ± 0.02 | 0.18 ± 0.0068 | 0.173 ± 0.0028 | 0.105 ± 0.011 | 0.134 ± 0.0068 | 0.216 ± 0.065 | 0.253 ± 0.12 | 0.374 ± 0.0073 | 0.165 ± 0.03 | – | – | – |
| Fc1ccc(C(OCCN2CCN(CCCc3ccccc3)CC2)c2ccc(F)cc2)cc1 | 0.0433 ± 0.0027 | 0.04027 ± 0.00025 | 0.0453 ± 0.00061 | 0.0419 ± 0.0013 | 0.045 ± 0.00035 | 0.0435 ± 0.00049 | 0.0464 ± 0.00055 | 0.04613 ± 0.00046 | 0.235 ± 0.15 | 0.0503 ± 0.0006 | – | – | – |
| O=P1(NCCCl)OCCCN1CCCl (stereo not given) [Ifosfamide] | 0.233 ± 0.012 | 0.301 ± 0.027 | 0.2741 ± 0.0022 | 0.175 ± 0.022 | 0.192 ± 0.0026 | 0.137 ± 0.0089 | 0.374 ± 0.074 | 0.48 ± 0.032 | 0.417 ± 0.011 | 0.359 ± 0.01 | – | – | – |
| COc1ccc(OC)c(C(O)C(C)N)c1 (stereo not given) [Methoxamine hydrochloride] | 0.241 ± 0.0052 | – | – | – | – | – | 0.272 ± 0.074 | 0.409 ± 0.021 | 0.413 ± 0.011 | 0.334 ± 0.023 | – | 0.223 ± 0.033 | 0.222 ± 0.028 |

— the supplement of paper PMC9262897, “Low-cost anti-mycobacterial drug discovery using engineered E. coli” (Nature Communications, 2022)
